# High-throughput results: PubChem, National Center for Advancing Translational Sciences (NCATS)
# SARS PLpro yeast = qHTS of Yeast-based Assay for SARS-CoV PLP | Potency, µM (highest dose often 32.9 µM), inactives show top-dose activity, positive = growth rescue, usual class: activators | hit rate 0.19% among 330,000 | AID 485353, 2010 | S. cerevisiae expressing SARS-CoV PLpro, growth rescue; further: potency means the concentration at half of the fitted maximal effect; 0% is about no effect; nearly all actives have a fitted effect of over 55% in size
# RE007 growth inh = qHTS Assay for Inhibitors of the HIV-1 protein Vpr; S. pombe RE007 Vpr strain, BacTiter-Glo ATP luminescence, 24 h; Potency, µM (highest dose often 92.2 µM), for inactives: at the highest dose activity change, negative = less growth, actives largely listed as inhibitors; hit rate 0.21% among 360,000; active means well fitted falling curve with a large enough effect; inconclusive means small, poorly fitted or top-dose-only effect; inactive means no such curve, though single readings can be large or run the other way; further: potency means the concentration at half of the fitted maximal effect; on the % scale 0 is the no-effect control and ±100 the full control effect; nearly all actives have a fitted effect of over 50% in size
#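 Fission yeast strain RE007, carrying one chromosomally integrated HIV-1 vpr copy, was seeded at OD 0.01 in PMG+AL medium with 23 nL pinned compound. After 24 h at 30 °C and 99% humidity, viability was read by BacTiter-Glo luminescence.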
# NS1 inh = qHTS Assay for Inhibitors of Influenza NS1 Protein Function. hit rate 0.4% among 270,000. Potency, µM (doses to about 46.1 µM), without a hit: at the highest dose activity, positive = more growth. AID 2326, 2010; further: potency means the concentration at half of the fitted maximal effect; actives are rising curves; nearly all actives have a fitted effect of over 50% in size
#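 Compounds were scored for reversing the slow growth caused by influenza A NS1 in S. cerevisiae, measured by optical density at 600 nm. Assay medium contained 2% galactose at pH 6.0; NS1-free yeast of the same strain were the positive control.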
# Pf growth 48h = Primary qHTS for delayed death inhibitors of the malarial parasite plastid, 48 hour incubation; P. falciparum luciferase growth in erythrocytes, 48 h; Potency, µM (top dose mostly 28.7 µM), without a hit: at the highest dose activity change, negative = inhibition, most hits filed as inhibitors; hit rate 5.9% among 310,000; AID 504832, 2011; active means well fitted inhibition curve with a large enough effect; inconclusive means small, poorly fitted or top-dose-only effect, or another doubt; inactive means no such curve, though single readings can be large or run the other way; further: potency means the concentration at half of the fitted maximal effect; on the % scale 0 is the no-effect control and ±100 the full control effect
#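 A one-generation exposure of luciferase-tagged malaria parasites in RPMI 1640/Albumax erythrocyte culture, 37 C and 5% CO2. Inhibition is inferred from decreased luminescence after adding detection reagent.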
# Pf growth 96h = Primary qHTS for delayed death inhibitors of the malarial parasite plastid, 96 hour incubation | AID 504834, 2011 | hit rate 6.9% among 320,000 | Potency, µM (doses to about 28.7 µM), inactives show top-dose activity change, negative = inhibition, hits mostly inhibitors | P. falciparum luciferase reporter growth, 96 h; active means well fitted inhibition curve with a large enough effect; inconclusive means small, poorly fitted or top-dose-only effect, or another doubt; inactive means no such curve, though single readings can be large or run the other way; further: potency means the concentration at half of the fitted maximal effect; on the % scale 0 is the no-effect control and ±100 the full control effect
#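 Infected RBCs, 2% Hct / 0.05% parasitemia final; luciferase-reporter P. falciparum; cpd 96 h, 37 C, 5% CO2; luciferase detection reagent; luminescence.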
# NS1 inh valid = Assay for Inhibitors of Influenza NS1 Protein Function: Hit Validation; influenza NS1 function cell assay, 15-point titration; activity change, negative = inhibition, % at 32.9 µM; shares compounds with NS1 inh; 1,400 tested, under 10 active; AID 492980, 2010; further: 0% is about no effect
# PR8 titer = Assay for Inhibitors of Influenza NS1 Protein Function: Influenza virus replication assay in MDCK cells infected with virus A/PR/8/34; shares compounds with NS1 inh; MDCK infected influenza A/PR/8/34, virus titer TCID50; stronger effect = lower value; virus titer (log TCID50), log10 TCID50 at 5 µM; hit rate 30% among 95; call rule not given here
# Numbers without * were called inactive; ? = inconclusive; / = no result given; [ ] = another dose, or the depositor's remark. Compounds with a hit are over-represented: about 9.5% of the library has one in this group of screens. Unless noted, the call rests on the fitted dose curve.
SMILES,SARS PLpro yeast,RE007 growth inh,NS1 inh,Pf growth 48h,Pf growth 96h,NS1 inh valid,others
O=C(Nc1ccccc1C(F)(F)F)c1cc(-c2ccco2)on1,-1.9%,-20.0%,0.9%,36.3%,6.9%,/,
CC1CCN(c2cc(N3CCOCC3)c(F)cc2[N+](=O)[O-])CC1,-1.3%,-8.9%,-16.6%,?,183.5%,/,
COC(=O)c1[nH]c2ccc(C)cc2c1NS(=O)(=O)c1ccc(F)c(C)c1,1.4%,-17.3%,1.78µM*,?,?,-38.8,
Cc1ccc(N(CC(=O)Nc2cccc(C)c2)S(=O)(=O)c2cccc3nonc23)cc1,-5.6%,/,7.08µM*,?,-1.8%,-14.0,PR8 titer=8.33
COc1ccc(/C=N/NC(N)=S)cc1OC(=O)c1cccc2ccccc12,?,4.0%,2.24µM*,?,?,?,
Cc1c2cnn(CC(=O)N3CCC4(CC3)OCCO4)c(=O)c2c(C)n1Cc1ccccc1,0.0%,5.2%,-0.2%,-5.6%,3.4%,/,
Cc1c(C(=O)N2CCN(Cc3ccc4c(c3)OCO4)CC2)sc2ncnc(N3CCN(c4ccccc4F)CC3)c12,-2.5%,-17.3%,-16.2%,-7.7%,?,/,
O=C(N=C1SC2CS(=O)(=O)CC2N1Cc1ccccc1Cl)C1CC1 (stereo not drawn),0.4%,2.5%,-12.5%,-4.9%,12.1%,/,
CC(C)(C)NC(=O)CN(C(=O)c1snc(C(=O)NC2CCCCC2)c1N)c1ccccc1F,-4.4%,6.5%,3.16µM*,11.7µM*,6.1%,-24.2,
CC(C)Cc1ccc(-c2cc3nc(NCCc4ccc(S(N)(=O)=O)cc4)ccn3n2)cc1,/,0.1%[18.4 µM],/,/,/,/,
COCCN(CC(=O)Nc1ccccc1C(F)(F)F)C(=O)c1ccc(-n2cccn2)cc1,-0.2%,1.2%,/,-24.5%,-6.6%,/,
COc1ccc2nc(C(F)(F)C(F)(F)F)c(C#N)c(N)c2c1,7.5%,11.8%,7.94µM*,/,-13.3%,16.4,
CC(=O)N[C@@H](CCC(=O)O)C(=O)O,/,/,/,2.7%,-18.6%,/,
CC(C)CCNC(=O)NC(=O)CSc1nnc2ccccn12,11.5%,3.3%,4.47µM*,-5.3%,?,2.3,
O=C(OCCN=C1NS(=O)(=O)c2ccccc21)c1cccnc1,10.4%,8.3%,?,-22.2%,78.8%,-4.0,
Cc1ccc(NC(=O)Cn2c(CCC(=O)O)ccc2-c2ccc(Cl)cc2)cc1,0.4%,8.7%,6.3%,-18.8%,?,/,
Cc1cc(C)cc(Oc2nc3ccccn3c(=O)c2/C=C(\C#N)C(=O)NC2CCS(=O)(=O)C2)c1 (stereo not drawn),-1.9%,-2.2%,-8.3%,?,-17.0%,/,
Cc1ccc2nc(N3CCN(C)CC3)c(C#N)cc2c1,-3.9%,5.4%,6.31µM*,-16.4%,-9.7%,-0.3,
COc1ccccc1/C=N/NC(=O)c1[nH]c(C)c(C(=O)N/N=C/c2ccccc2OC)c1C,-10.5%,13.5%,?,29.0%,?,?,
Cc1ccc(S(=O)(=O)c2c(CO)c(-c3ccccc3)nn2C)cc1,0.2%,-4.4%,-5.7%,6.4%,16.2%,/,
C1=C(CCNC2=NCCCCC2)CCCC1,17.1%,10.1%,20µM*,-21.1%,-27.7%,-10.7,
CCOC(=O)c1nnc2cc(C)nn2c1C,-3.9%,-7.5%,5.5%,11.0%,2.5%,/,
COc1ccc(N2CCN(C(=O)c3ccc(NS(=O)(=O)c4ccccc4)cc3)CC2)cc1,-11.1%,2.9%,12.6µM*,?,-23.2%,-17.8,
COc1ccc(Cl)cc1NC(=O)CN(C)C1CCS(=O)(=O)C1 (stereo not drawn),1.8%,6.6%,/,?,?,/,
COc1ccc(N2C3=C(C(=O)CC(C)(C)C3)C(c3ccccc3OC)C3=C2CC(C)(C)CC3=O)cc1,-1.0%,12.4%,-1.5%,?,?,/,
SMILES,SARS PLpro yeast,RE007 growth inh,NS1 inh,Pf growth 48h,Pf growth 96h,NS1 inh valid,others
COc1ccc(OC)c(-n2c(CN3CCC(C(N)=O)CC3)nc3ccccc3c2=O)c1,5.4%,14.5%,1.2%,20.3%,19.0%[5.75 µM],/,
Cc1ccc(C(O)Cn2cc([N+](=O)[O-])nc2C)cc1 (stereo not drawn),-0.3%,0.5%,?,2.62µM*,-1.5%,7.7,
O=C(NCC(O)c1nc2ccccc2[nH]1)c1cc2ccccc2[nH]1 (stereo not drawn),/,-2.2%,/,/,/,/,
NC(=O)C(=O)O,/,/,0.0%,/,/,/,
COc1ccccc1N(C(=O)CNC(=O)c1ccco1)C(C(=O)NCC1CCCO1)c1ccccc1 (stereo not drawn),2.9%,13.0%,1.8%,14.0%,25.9%,/,
NC(=O)/N=C(\N)NC(=O)c1ccccc1,/,/,-2.8%,/,/,/,
COCCN(C(=O)CSCc1ccccc1)c1c(N)n(Cc2ccccc2)c(=O)[nH]c1=O,-1.7%,8.8%,-3.3%,7.0%,16.0%,/,
CC(=O)NC(c1ccccc1)c1nc(-c2cccc(CO)c2)cs1 (stereo not drawn),/,2.6%,/,/,/,/,
CC(C)(C)c1c2c(c(C(C)(C)C)c3c1OCN(Cc1ccccc1)C3)OCN(Cc1ccccc1)C2,/,/,-10.6%,/,/,/,
CCCS(=O)(=O)NC(=O)C1(C)CCCN(C(=O)COc2ccccc2)C1 (stereo not drawn),/,9.0%,/,/,/,/,
CCC(CC)NCc1ccc(OC)cc1OC,3.0%,-18.3%,?,14.3%,0.0%,-12.7,
O=C(C1=C(O)C(=O)N(CC2CCCO2)C1c1ccccc1)c1ccco1 (stereo not drawn),-0.6%,11.6%,4.3%,38.7%,39.0%,/,
O=C1Nc2cc(S(=O)(=O)N3CCCC3)ccc2N2CCCC12 (stereo not drawn),-0.3%,-7.7%,12.6µM*,16.5µM*,-16.6%,33.0,
O=C(Nc1nnc(SCc2ccc(F)cc2)s1)C1Cc2ccccc2CN1C(=O)c1ccco1 (stereo not drawn),-1.0%,7.4%,7.94µM*,-20.9%,-8.1%,6.0,
O=C(CSc1nnnn1Cc1ccccc1)c1ccccc1,-11.5%,-15.9%,-13.7%,52.1%,?,/,
COc1ccc(NC(=O)CC(=O)Nc2ccc(OC)cc2OC)c(OC)c1,0.5%,1.3%,?,6.0%,?,1.5,
CCC(C)(C)NC(=O)C(c1ccccc1Cl)N(C(=O)CCC(=O)Nc1cc(C)on1)c1ccc(NC(C)=O)cc1 (stereo not drawn),2.0%,5.5%,22.8%,-52.1%,-0.8%,/,
COC(=O)c1cc(C(=O)Nc2cccc(C)n2)cc([N+](=O)[O-])c1,-2.2%,?,11.4%,34.3%,46.6%,/,
